# Measured values reported in PubChem BioAssay (NCATS).
# Records with an inconclusive call do not appear. Values without a mark were called inactive. The source made the active and inactive calls. Calls follow the shape of the dose curve; as a rule, active = well fitted cell-killing curve with a large enough effect; inconclusive = small, poorly fitted or top-dose-only effect, or effect the other way; inactive = no such curve, though single readings can be large or run the other way. Positions of bridges follow the written chain, without caps; N, C: chain ends. Non-standard residues stand in square brackets, D forms with d. Residues, ends and D or L forms follow the SMILES beside them. ξ: configuration not given here. *: point of attachment. Octanoyl(6-Me) = CCC(C)CCCCC(=O)*; ξThr(3R) = C[C@@H](O)C(N)C(=O)O; dDab = NCC[C@@H](N)C(=O)O; Dab = NCC[C@H](N)C(=O)O
# Experiments:
# [1] = Quantitative High-Throughput drug screen in 47 multiple myeloma cell lines against the NCATS MIPE library collection: OCIMY5_PLB cell viability assay (AID 1918988); also: nearly all actives have a fitted effect of over 65% in size
# Method in brief: (§1)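 ATP-based CellTiter-Glo luminescence after 48 h drug exposure (37 °C, 5% CO2) of 500 myeloma cells per well. DMSO-only wells set 100% viability, media-only wells 0%; MIPE 4.0 library added by pin tool.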
# [2] = Quantitative High-Throughput drug screen in 47 multiple myeloma cell lines against the NCATS MIPE library collection: OPM1_PLB cell viability assay (AID 1918989); also: nearly all actives have a fitted effect of over 40% in size
# Method in brief: as §1
# [3] = Quantitative High-Throughput drug screen in 47 multiple myeloma cell lines against the NCATS MIPE library collection: SKMM1_PLB cell viability assay (AID 1919863); details: SKMM1 myeloma viability, CellTiter-Glo ATP, 48 h; viability: hits give low values; also: nearly all actives have a fitted effect of over 35% in size
# Method in brief: as §1
# [4] = Quantitative High-Throughput drug screen in 47 multiple myeloma cell lines against the NCATS MIPE library collection: U266_ATCC cell viability assay (AID 1919864); also: nearly all actives have a fitted effect of over 35% in size
# Method in brief: as §1
# [5] = Quantitative High-Throughput drug screen in 47 multiple myeloma cell lines against the NCATS MIPE library collection: XG6_PLB cell viability assay (AID 1919865); also: nearly all actives have a fitted effect of over 40% in size
# Method in brief: as §1
# [6] = Quantitative High-Throughput drug screen in 47 multiple myeloma cell lines against the NCATS MIPE library collection: XG1_PLB cell viability assay (AID 1919866); also: nearly all actives have a fitted effect of over 35% in size
# Method in brief: as §1
# [7] = Quantitative High-Throughput drug screen in 47 multiple myeloma cell lines against the NCATS MIPE library collection: VP6_DJ cell viability assay (AID 1919867); also: nearly all actives have a fitted effect of over 40% in size
# Method in brief: as §1
# [8] = Quantitative High-Throughput drug screen in 47 multiple myeloma cell lines against the NCATS MIPE library collection: UTMC2_PLB cell viability assay (AID 1919868); details: CellTiter-Glo ATP luminescence, 48 h; viability (% of DMSO control): at 45.8 µM (top of the series); also: nearly all actives have a fitted effect of over 55% in size
# Method in brief: as §1
# [9] = Quantitative High-Throughput drug screen in 47 multiple myeloma cell lines against the NCATS MIPE library collection: PE2_PLB cell viability assay (AID 1919869); also: nearly all actives have a fitted effect of over 35% in size
# Method in brief: as §1
# [10] = Quantitative High-Throughput drug screen in 47 multiple myeloma cell lines against the NCATS MIPE library collection: OCIMY7_PLB cell viability assay (AID 1918987); details: OCI-MY7 myeloma viability, CellTiter-Glo ATP, 48 h; viability (% of DMSO): at 45.8 µM (top of the series); also: nearly all actives have a fitted effect of over 65% in size
# Method in brief: as §1
# Potency is read from the fitted curve at half-maximal effect.
Compound,Potency [1],Potency [2],Potency [3],Potency [4],Potency [5],Potency [6],Potency [7],Potency [8],Potency [9],Potency [10],viability [3],viability (% of DMSO control) [8]
C=CCNC1=C2C[C@@H](C)C[C@H](OC)[C@@H](O)[C@@H](C)C=C(C)[C@H](OC(N)=O)[C@@H](OC)C=CC=C(C)C(=O)NC(=CC1=O)C2=O,526 nM (active),1320 nM (active),833 nM (active),833 nM (active),2640 nM (active),662 nM (active),264 nM (active),1320 nM (active),4180 nM (active),–,–,–
CS[C@H]1SC[C@@H]2C(=O)N(C)[C@H](C(C)C)C(=O)OC[C@H](NC(=O)c3cnc4ccccc4n3)C(=O)N[C@H](C)C(=O)N(C)[C@@H]1C(=O)N(C)[C@H](C(C)C)C(=O)OC[C@H](NC(=O)c1cnc3ccccc3n1)C(=O)N[C@H](C)C(=O)N2C,2.1 nM (active),–,–,6.6 nM (active),1 nM (active),7.4 nM (active),1 nM (active),1 nM (active),1 nM (active),41.8 nM (active),–,–
C[C@@]12C[C@@]3(O)O[C@@H](O1)[C@]1(COC(=O)c4ccccc4)[C@@H]3C[C@@]12O[C@@H]1O[C@H](CO)[C@@H](O)[C@H](O)[C@@H]1O,inactive,–,–,inactive,inactive,inactive,2640 nM (active),–,inactive,inactive,–,–
CCN(C(=O)c1c(O)c2c(Cl)cccc2n(C)c1=O)c1ccccc1,inactive,–,–,inactive,inactive,inactive,–,–,inactive,inactive,–,–
CO[C@@H]1[C@@H](O)[C@H](O)[C@@H](n2c3c(Cl)cccc3c3c4c(c5c6cccc(Cl)c6[nH]c5c32)C(=O)NC4=O)O[C@@H]1CO,2090 nM (active),2090 nM (active),2350 nM (active),1480 nM (active),74.3 nM (active),166 nM (active),662 nM (active),235 nM (active),1050 nM (active),–,–,–
CCC(C)CCCCC(=O)N[C@@H](CCN)C(=O)NC(C(=O)N[C@H](CCN)C(=O)N[C@@H]1CCNC(=O)C([C@@H](C)O)NC(=O)[C@@H](CCN)NC(=O)[C@@H](CCN)NC(=O)[C@@H](CC(C)C)NC(=O)[C@H](Cc2ccccc2)NC(=O)[C@H](CCN)NC1=O)[C@@H](C)O (stereo partly drawn) ({Octanoyl(6-Me)}-[Dab][ξThr(3R)][dDab][dDab][Dab]F[dL][dDab][dDab][ξThr(3R)]; lactam 4-C),–,–,–,–,–,inactive,inactive,–,inactive,inactive,110%,–
CON=C(C(=O)N[C@@H]1C(=O)N2C(C(=O)O)=C(CSC(=O)c3ccco3)CS[C@H]12)c1csc(N)n1,–,inactive,–,–,–,inactive,inactive,–,inactive,inactive,134%,–
Cc1cc(O)c2c(c1)C(=O)c1cccc(O)c1C2=O,–,–,–,–,inactive,inactive,–,–,inactive,inactive,–,–
C#CCC(Cc1cnc2nc(N)nc(N)c2n1)c1ccc(C(=O)N[C@@H](CCC(=O)O)C(=O)O)cc1 (stereo not given in full),inactive,166 nM (active),–,372 nM (active),41.8 nM (active),59 nM (active),118 nM (active),372 nM (active),418 nM (active),–,117%,–
C[C@]12C=CC(=O)N[C@@H]1CC[C@H]1[C@H]3CC[C@@H](C(=O)Nc4cc(C(F)(F)F)ccc4C(F)(F)F)[C@@]3(C)CC[C@@H]12,16600 nM (active),–,–,inactive,16600 nM (active),13200 nM (active),–,inactive,–,16600 nM (active),–,–
CC(C)Oc1ccc(C(=O)N[C@H](CNC(=O)CN(C)C)Cc2ccc(-c3cn4cccc([C@H](C)O)c4n3)cc2)cc1Cl,418 nM (active),–,–,20900 nM (active),105 nM (active),148 nM (active),5260 nM (active),–,–,332 nM (active),–,–
C[C@@H]1CC[C@@]2(OC1)OC1CC3C4CC=C5CC(O)CCC5(C)C4CCC3(C)C1[C@@H]2C (stereo not given in full),–,inactive,–,–,–,–,–,–,inactive,inactive,–,–
N#CC(=C(O)c1ccc(Cl)cc1Cl)c1nc2cc(Cl)ccc2c(=O)[nH]1,–,inactive,–,inactive,–,inactive,16600 nM (active),inactive,–,inactive,–,–
OCCNC1CCCc2c1[nH]c1ccc(-c3ccccc3)cc21 (stereo not given),18700 nM (active),–,–,20900 nM (active),26400 nM (active),9350 nM (active),8330 nM (active),–,14800 nM (active),20900 nM (active),–,–
O=C(NCc1ccccc1)[C@H](Cc1ccccc1)NC(=O)[C@@H]1O[C@@H]1C(=O)NCCc1ccc(O)cc1,–,–,–,–,–,14800 nM (active),inactive,–,23500 nM (active),inactive,128%,–
CCOc1cc2ncc(C#N)c(Nc3ccc(OCc4ccccn4)c(Cl)c3)c2cc1NC(=O)C=CCN(C)C,833 nM (active),–,–,–,18.7 nM (active),132 nM (active),1180 nM (active),209 nM (active),5260 nM (active),52.6 nM (active),–,–
CN1CCCN(C(=O)c2cccc(-c3ccc(C=C4C(=O)Nc5ccc(Cl)cc54)o3)c2)CC1,9350 nM (active),23500 nM (active),14800 nM (active),18700 nM (active),7430 nM (active),11800 nM (active),18700 nM (active),935 nM (active),23500 nM (active),–,–,–
N=c1ccn2c(n1)O[C@H]1[C@@H](O)[C@@H](CO)O[C@H]12,–,–,148 nM (active),18700 nM (active),–,5900 nM (active),18700 nM (active),14800 nM (active),inactive,332 nM (active),–,–

Compound,Potency [1],Potency [2],Potency [3],Potency [4],Potency [5],Potency [6],Potency [7],Potency [8],Potency [9],Potency [10],viability [3],viability (% of DMSO control) [8]
CC(=O)[C@]1(O)Cc2c(O)c3c(c(O)c2[C@@H](O[C@H]2C[C@H](N)[C@@H](O)[C@H](C)O2)C1)C(=O)c1ccccc1C3=O,132 nM (active),418 nM (active),187 nM (active),264 nM (active),235 nM (active),166 nM (active),418 nM (active),37.2 nM (active),132 nM (active),–,–,–
CCN(CC)CCCCNc1ncc2c(n1)N(C)C(=O)N(c1c(Cl)c(OC)cc(OC)c1Cl)C2,14800 nM (active),833 nM (active),14800 nM (active),18700 nM (active),23500 nM (active),13200 nM (active),18700 nM (active),inactive,–,–,–,–
CC(C)N1[N]C(=C2C=c3cc(O)ccc3=N2)c2c(N)ncnc21,1180 nM (active),296 nM (active),118 nM (active),4180 nM (active),296 nM (active),93.5 nM (active),264 nM (active),187 nM (active),148 nM (active),–,–,–
O=c1ccn([C@@H]2O[C@H](CO)[C@H](O)[C@@H]2F)c(=O)[nH]1,inactive,inactive,–,5900 nM (active),7430 nM (active),5900 nM (active),–,–,–,–,118%,–
COc1cc(N2CCC(C(N)=O)CC2)ccc1Nc1nc(N)c(Cl)c(Nc2ccccc2S(=O)(=O)C(C)C)n1,935 nM (active),–,–,–,93.5 nM (active),93.5 nM (active),418 nM (active),132 nM (active),418 nM (active),209 nM (active),–,–
OCC(O)C(O)C(O)CO (stereo not given),–,–,–,–,inactive,inactive,–,–,inactive,inactive,–,–
C=C[C@@H]1CN2CCC1C[C@H]2[C@H](O)c1ccnc2ccc(OC)cc12 (stereo not given in full),18700 nM (active),inactive,–,–,–,–,–,–,–,–,93.1%,–
CN(CC(=O)N(Cc1ccc(C2CCCCC2)cc1)c1ccc(C(=O)O)c(O)c1)S(=O)(=O)c1c(F)c(F)c(F)c(F)c1F,18700 nM (active),–,–,13200 nM (active),4690 nM (active),4690 nM (active),8330 nM (active),–,3320 nM (active),8330 nM (active),–,77% (active)
COC(=O)[C@@H]1[C@H]2C[C@@H]3c4[nH]c5ccccc5c4CCN3C[C@@H]2CC[C@@H]1O,–,inactive,–,–,inactive,inactive,inactive,inactive,inactive,inactive,–,–
C[C@@H](Oc1ccc2[nH]nc(C=Cc3cnn(CCO)c3)c2c1)c1c(Cl)cncc1Cl,6620 nM (active),–,–,23500 nM (active),662 nM (active),93.5 nM (active),1320 nM (active),–,148 nM (active),148 nM (active),–,–
CC(C(C)N1CC(=O)NC(=O)C1)N1CC(=O)NC(=O)C1 (stereo not given),469 nM (active),inactive,–,inactive,inactive,inactive,inactive,526 nM (active),inactive,–,134%,–
CC[C@H]1OC(=O)[C@H](C)[C@@H](O[C@H]2C[C@@](C)(OC)[C@@H](O)[C@H](C)O2)[C@H](C)[C@@H](O[C@@H]2O[C@H](C)C[C@H](N(C)C)[C@@H]2O)[C@](C)(OC)C[C@@H](C)C(=O)[C@H](C)[C@@H](O)[C@]1(C)O,–,inactive,105 nM (active),–,inactive,inactive,inactive,inactive,inactive,inactive,–,–
COc1cc([C@@H]2c3cc4c(cc3[C@H](O)[C@H]3COC(=O)[C@@H]23)OCO4)cc(OC)c1OC,29.6 nM (active),–,–,–,83.3 nM (active),46.9 nM (active),296 nM (active),209 nM (active),148 nM (active),46.9 nM (active),–,–
COc1cc2ncnc(Nc3cccc(Br)c3)c2cc1OC,11.8 nM (active),–,–,–,11.8 nM (active),37.2 nM (active),743 nM (active),–,5900 nM (active),37.2 nM (active),–,–
O=C1c2cccc(O)c2C(=O)c2c(O)cc(CO)cc21,–,inactive,–,inactive,–,inactive,–,–,inactive,inactive,–,–
COC1=C(OC)C(=O)C(CC=C(C)CCC=C(C)CCC=C(C)CCC=C(C)CCC=C(C)CCC=C(C)CCC=C(C)CCC=C(C)CCC=C(C)CCC=C(C)C)=C(C)C1=O,–,inactive,–,–,inactive,inactive,–,inactive,inactive,inactive,99.4%,–
O=C(C=CC=Cc1ccc2c(c1)OCO2)N1CCCCC1,–,inactive,–,inactive,–,–,2640 nM (active),inactive,inactive,inactive,–,–
